Measurements as given in the supplement of paper PMC8728848.
This is one part of a sample in which the strongest signals are shown more often than they occur.

What was measured:
Assay in all cases: glycan array binding signal (z-score within array); higher = stronger binding
Conditions in all cases: glycan notation: IUPAC condensed, linker removed
Fuc(a1-2)Gal = target: Fuc(a1-2)Gal
Procedure, shortened: (§1)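 Columns mapping to the same glycan were averaged after glycan names were converted to IUPAC-condensed notation. The data come from 3228 arrays in the Consortium for Functional Glycomics database, limited to those with an available protein sequence. Binding is reported as a within-array Z-score averaged across arrays of one protein sequence and across linkers.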

[1] = target: Fuc(a1-2)Gal(b1-3)[Fuc(a1-4)]GlcNAc(b1-2)Man(a1-3)[Fuc(a1-2)Gal(b1-3)[Fuc(a1-4)]GlcNAc(b1-2)Man(a1-6)]Man(b1-4)GlcNAc(b1-4)GlcNAc
Procedure, shortened: as §1

[2] = target: Fuc(a1-2)Gal(b1-3)[Fuc(a1-4)]GlcNAc(b1-3)[Gal(b1-4)GlcNAc(b1-6)]Gal(b1-4)Glc
Procedure, shortened: as §1

[3] = target: Fuc(a1-2)Gal(b1-4)[Fuc(a1-3)]GlcNAc(b1-2)[Fuc(a1-2)Gal(b1-4)[Fuc(a1-3)]GlcNAc(b1-4)]Man(a1-3)[Fuc(a1-2)Gal(b1-4)[Fuc(a1-3)]GlcNAc(b1-2)Man(a1-6)]Man(b1-4)GlcNAc(b1-4)GlcNAc
Procedure, shortened: as §1

[4] = target: Fuc(a1-2)Gal(b1-4)[Fuc(a1-3)]GlcNAc(b1-3)GalNAc
Procedure, shortened: as §1

[5] = target: Fuc(a1-2)Gal6S(b1-4)Glc6S
Procedure, shortened: as §1

Fuc(a1-3)GlcNAc = target: Fuc(a1-3)GlcNAc
Procedure, shortened: as §1

[6] = target: Fuc(a1-3)[Gal(b1-4)]GlcNAc
Procedure, shortened: as §1

[7] = target: Fuc(a1-3)[Gal(b1-4)]GlcNAc(b1-6)GalNAc
Procedure, shortened: as §1

[8] = target: Fuc(a1-3)[Gal(b1-4)]GlcNAc(b1-6)[Gal(b1-3)GlcNAc(b1-3)]Gal(b1-4)Glc
Procedure, shortened: as §1

Gal(a1-3)Gal(b1-4)GlcNAc = target: Gal(a1-3)Gal(b1-4)GlcNAc
Procedure, shortened: as §1

[9] = target: Gal(b1-3)GalNAc(a1-3)[Fuc(a1-2)]Gal(b1-4)GlcNAc
Procedure, shortened: as §1

[10] = target: Gal(b1-3)GlcNAc(b1-3)Gal(b1-4)Glc
Procedure, shortened: as §1

[11] = target: Gal(b1-3)[Neu5Ac(a2-6)]GalNAc
Procedure, shortened: as §1

Gal(b1-4)Glc6S = target: Gal(b1-4)Glc6S
Procedure, shortened: as §1

Gal(b1-4)GlcNAc = target: Gal(b1-4)GlcNAc
Procedure, shortened: as §1

Gal(b1-4)GlcNAc(b1-2)Man = target: Gal(b1-4)GlcNAc(b1-2)Man
Procedure, shortened: as §1

[12] = target: Gal(b1-4)GlcNAc(b1-3)Gal(b1-4)[Fuc(a1-3)GlcNAc(b1-6)]Gal(b1-4)Glc
Procedure, shortened: as §1

Gal3S(b1-4)Glc6S = target: Gal3S(b1-4)Glc6S
Procedure, shortened: as §1

Gal3S6S(b1-4)GlcNAc = target: Gal3S6S(b1-4)GlcNAc
Procedure, shortened: as §1

Gal4S6S(b1-4)GlcNAc = target: Gal4S6S(b1-4)GlcNAc
Procedure, shortened: as §1

GalNAc(b1-3)Gal = target: GalNAc(b1-3)Gal
Procedure, shortened: as §1

[13] = target: GalNAc(b1-4)GlcNAc(b1-2)Man(a1-3)[GalNAc(b1-4)GlcNAc(b1-2)Man(a1-6)]Man(b1-4)GlcNAc(b1-4)GlcNAc
Procedure, shortened: as §1

[14] = target: GlcNAc(a1-4)Gal(b1-4)GlcNAc(b1-3)Gal(b1-4)[Fuc(a1-3)]GlcNAc(b1-3)Gal(b1-4)[Fuc(a1-3)]GlcNAc
Procedure, shortened: as §1

[15] = target: GlcNAc(a1-6)Gal(b1-4)GlcNAc
Procedure, shortened: as §1

[16] = target: GlcNAc(b1-2)[GlcNAc(b1-6)]Man(a1-6)[GlcNAc(b1-2)Man(a1-3)]Man(b1-4)GlcNAc(b1-4)GlcNAc
Procedure, shortened: as §1

Man(b1-4)GlcNAc = target: Man(b1-4)GlcNAc
Procedure, shortened: as §1

[17] = target: Neu5Ac(a2-3)Gal(b1-3)[Fuc(a1-4)]GlcNAc(b1-3)Gal(b1-3)[Fuc(a1-4)]GlcNAc
Procedure, shortened: as §1

[18] = target: Neu5Ac(a2-3)Gal(b1-4)GlcNAc(b1-3)Gal(b1-4)GlcNAc
Procedure, shortened: as §1

[19] = target: Neu5Ac(a2-3)Gal(b1-4)GlcNAc(b1-3)Gal(b1-4)[Fuc(a1-3)]GlcNAc
Procedure, shortened: as §1

[20] = target: Neu5Ac(a2-3)Gal(b1-4)[Fuc(a1-3)]GlcNAc(b1-6)[Gal(b1-3)]GalNAc
Procedure, shortened: as §1

[21] = target: Neu5Ac(a2-6)Gal(b1-4)GlcNAc(b1-2)Man(a1-3)[Gal(b1-4)GlcNAc(b1-2)Man(a1-6)]Man(b1-4)GlcNAc(b1-4)GlcNAc
Procedure, shortened: as §1

[22] = target: Neu5Ac(a2-6)GlcNAc(b1-4)GlcNAc
Procedure, shortened: as §1

[23] = target: Neu5Gc(a2-3)Gal(b1-3)[Fuc(a1-4)]GlcNAc
Procedure, shortened: as §1

B1: Protectin (Homo sapiens), P13987 (protein)
chain: MGIQGGSVLFGLLLVLAVFCHSGHSLQCYNCPNPTADCKTAVNCSSDFDACLITKAGLQVYNKCWKFEHCNFNDVTTRLRENELTYYCCKKDLCNFNEQLENGGTSLSEKTVLLLVTPFLAAAWSLHP
glycan array binding signal (z-score) (Fuc(a1-2)Gal): -0.701
glycan array binding signal (z-score) [1]: 3.68
glycan array binding signal (z-score) [2]: -0.784
glycan array binding signal (z-score) [3]: 2.73
glycan array binding signal (z-score) [4]: 3.6
glycan array binding signal (z-score) [5]: -0.108
glycan array binding signal (z-score) (Fuc(a1-3)GlcNAc): -0.062
glycan array binding signal (z-score) [6]: 0.55
glycan array binding signal (z-score) [7]: 2.63
glycan array binding signal (z-score) [8]: -0.354
glycan array binding signal (z-score) (Gal(a1-3)Gal(b1-4)GlcNAc): 1.53
glycan array binding signal (z-score) [9]: -0.989
glycan array binding signal (z-score) [10]: 2.77
glycan array binding signal (z-score) [11]: 0.383
glycan array binding signal (z-score) (Gal(b1-4)Glc6S): 0.209
glycan array binding signal (z-score) (Gal(b1-4)GlcNAc): 0.172
glycan array binding signal (z-score) (Gal(b1-4)GlcNAc(b1-2)Man): 0.267
glycan array binding signal (z-score) [12]: -0.518
glycan array binding signal (z-score) (Gal3S(b1-4)Glc6S): -0.411
glycan array binding signal (z-score) (Gal3S6S(b1-4)GlcNAc): -0.261
glycan array binding signal (z-score) (Gal4S6S(b1-4)GlcNAc): 0.014
glycan array binding signal (z-score) (GalNAc(b1-3)Gal): -1.36
glycan array binding signal (z-score) [13]: 2.58
glycan array binding signal (z-score) [14]: 6.43
glycan array binding signal (z-score) [15]: -0.166
glycan array binding signal (z-score) [16]: -0.347
glycan array binding signal (z-score) (Man(b1-4)GlcNAc): -0.439
glycan array binding signal (z-score) [17]: 3.13
glycan array binding signal (z-score) [18]: 0.462
glycan array binding signal (z-score) [19]: 0.647
glycan array binding signal (z-score) [20]: -0.153
glycan array binding signal (z-score) [21]: -1.94
glycan array binding signal (z-score) [22]: -0.361
glycan array binding signal (z-score) [23]: 0.087
